Experimental data as given in PubChem BioAssay AID624256 (NMMLSC, 2012).
Values joined by “and” are separate entries in the source; they are usually repeats but may differ in a detail not shown here. Identical values can stand only once. Screen size: about 360,000 compounds; about 3,700 (1%) were called active. Roughly 2% stayed inconclusive and do not appear here.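 Rule for the calls: active = normalized GFP-positive differentiation at or above the plate's own cutoff, the solvent-only control mean plus 3 SD; inconclusive = no clear call, values can overlap the other calls; inactive = the rest.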 Only a selection was taken, and actives are over-represented in it overall.

assay: induction of myeloid progenitor differentiation, primary screen, cell-based, flow cytometry, MLPCN library (AID 624256); settings: ER-HoxA9 myeloid progenitors, lysozyme-GFP differentiation, at 10 µM; GFP+ MAC1+ double positive: measured here: differentiation confirmed by MAC1 staining, stronger effect = higher value; normalized GFP-positive differentiation: stronger effect = higher value;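 for GFP+ MAC1+ double positive: cells exposed to compound for four days before flow analysis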;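 for normalized GFP-positive differentiation: cells exposed to compound for four days before flow analysis; 0% = DMSO wells and 100% = fulvestrant positive control at 5 µM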

SMILES	GFP+ MAC1+ double positive	outcome	normalized GFP-positive differentiation
COC(=O)[C@@]12C[C@@H](CC(=O)N3CCC(c4ccccc4)CC3)C(=O)N(Cc3ccccc3)C1=CCC(C)(C)C2	1.2%	inactive	
CC1CCCN(C(=O)c2cc(-c3ccco3)nc3ccccc23)C1 (stereo not given)	0.2%	inactive	
O=C(NCC(O)c1nc2ccccc2[nH]1)c1ccc(Br)cc1 (stereo not given)	0.9%	inactive	
CC1=C(C(=O)N(C(C)C)C(C)C)CC(CC(=O)NCCCCc2ccccc2)C(=O)N1CCC1=CCCCC1 (stereo not given)	1%	inactive	
CCOc1ccc(CCN2C(=O)C(=O)N([C@@H](CC(C)C)CN3CCC[C@H]3CN3C(=O)C(=O)NC[C@@H]3Cc3ccccc3)C[C@@H]2CC(C)C)cc1	1.6%	inactive	
CC(=O)N1C[C@@H](CO)[C@@H](N(C)C(=O)c2ccco2)C[C@H]1c1ccccc1	0.1%	inactive	
Nc1ccc(S(=O)(=O)NC(=O)c2ccccc2)cc1	0.9%	inactive	
COCCNc1ncnc2c1ncn2[C@H]1CN(CCN2CCOCC2)C[C@@H](CO)O1	1.1%	inactive	
CS(=O)(=O)c1ccc2c(c1)SC1=NC(=O)/C(=C/c3ccco3)C(=N)N12	6.9%	inactive	
COc1cccc2sc3cc(NCC[C@@H]4CCCN4C)ccc3c(=O)c12	1.3%	inactive	
CC1(C(=O)NCc2ccccc2)CN(S(C)(=O)=O)CC(=O)N1CC(F)(F)F (stereo not given)	1.4%	inactive	
c1ccc(Cc2c(-c3ccco3)nc3c4ccccc4ccn23)cc1	1.5%	inactive	
COc1cccc(/C=C2\SC(=S)N(CCCC(=O)N3CCOCC3)C2=O)c1	2.7%		19% (active)
NNC(=O)c1oc2nc(-c3ccccc3)cc(-c3ccco3)c2c1N	1%		38.1% (active)
CCc1nc2ccc(C(=O)NCc3ccc(OC)cc3)cn2c1N(CC)Cc1cccc(Br)c1	1.1%	inactive	
Cc1ccc2c(Cl)c(C(=O)NCCCn3ccnc3)sc2c1	0.5%	inactive	
NC(c1csc(NC(=O)Nc2ccccc2Oc2ccccc2)n1)c1ccccc1Cl (stereo not given)	0.8%	inactive	
CN(Cc1cn(Cc2ccc(C(F)(F)F)cc2)nn1)C1CN(Cc2cn(Cc3ccc(C(F)(F)F)cc3)nn2)S(=O)(=O)C1 (stereo not given)	1.6%	inactive	
COc1ccc(-c2nc3cnccn3c2NC2CCCCC2)cc1-c1cccc(Cl)c1	2.8% and 1.8%	inactive	
COc1ccccc1N(CC(=O)Nc1ccccc1C(=O)N1CCCC1)S(C)(=O)=O	0.3%	inactive	
CC1CCCC(NC(=O)CN2CCN(Cc3ccc(Cl)cc3)C2=O)C1C (stereo not given)	11.3%		111% (active)
CCc1nc2oc3ccccc3c(=O)c2c(=O)n1Cc1ccc(OC)cc1	3.7%		16.2% (active)
OC(c1cc(Cl)cc(Cl)c1)c1ncc(-c2ccccc2C(F)(F)F)[nH]1 (stereo not given)	1.7%	inactive	
COc1ccc(C(=O)C(OP(=O)(OC)OC)c2ccccc2OC)cc1 (stereo not given)	2%	inactive	
Cc1sc2ccccc2c1CNC[C@H]1O[C@@H](n2ccc(=O)[nH]c2=O)[C@H](O)[C@@H]1O	1.3%	inactive	
CCC(CC)C(C(=O)NC1CCCC1)N1CCN(c2cc(C)nc3ccccc23)CC1 (stereo not given)	1.2%	inactive	
O=S1(=O)C[C@@H](N2CCN(CCO)CC2)[C@H](COCc2ccccc2)N1	0.9%	inactive	
COc1ccc(NC(=O)Cn2nnc(C(=O)NCCc3ccc(OC)c(OC)c3)c2N)cc1	1%	inactive	

SMILES	GFP+ MAC1+ double positive	outcome	normalized GFP-positive differentiation
CNC(=S)N/N=C/c1ccc(OCc2ccccc2)c(Br)c1	0.2%	inactive	
CCN(CC)S(=O)(=O)c1ccc(N2CCCC2)c(NC(=O)c2ccc([N+](=O)[O-])o2)c1	5.1%		56% (active)
O=C(c1ccco1)N1CCN(C(=O)C2CC(c3ccc(F)cc3)=NO2)CC1 (stereo not given)	12.6%		34.4% (active)
Cc1nc2c(OCC(=O)C(C)(C)C)cccn2c1N(C)Cc1cccs1	2.1%	inactive	
O=C(C(=O)N1CCN(c2ccccc2)CC1)c1ccc2c(c1)OCO2	1%	inactive	
CCOC(=O)c1c(-c2cccc(C)c2)csc1NC(=O)c1c(-c2ccccc2)noc1C	15.3%		89% (active)
O=C(COC(=O)c1ccccc1O)NCc1ccco1	0.8%	inactive	
CCOC(=O)c1c(-c2ccccc2)oc2cc(Br)c(O)c(C=O)c12	0.5%	inactive	
CCOc1nc(NCCN2CCOCC2)nc(Nc2ccc(C)cc2)n1	0.6%	inactive	
O=C(c1ccc(C(F)(F)F)cc1)N1CCC(=O)N([C@H](COCc2ccccc2)Cc2ccccc2)CC1	0.6%	inactive	
COc1cccc(-c2noc(C3CCCN(C(=O)c4ccc(F)cc4)C3)n2)c1 (stereo not given)	1.2%	inactive	
COc1ccc(S(=O)(=O)NC(=O)C2(C)CCN2C(=O)COc2ccc(Cl)cc2)cc1 (stereo not given)	0.8%	inactive	
CC(C)OC(=O)CC(=O)CC(O)c1cccc([N+](=O)[O-])c1 (stereo not given)	3.1%	inactive	
COc1ccccc1C(=O)Nn1c(-c2cccs2)nc2ccccc2c1=O	0.5%	inactive	
CO[C@@H]1CN(C)C(=O)c2cc(NC(=O)Nc3cc(F)ccc3F)ccc2OC[C@H](C)N(C(=O)c2ccccn2)C[C@@H]1C	1.3%	inactive	
COc1ccc(-c2nc3cc(C)ccn3c2NC2CCCCC2)cc1SC1CCCCC1	2.4% and 7.4%		300% (active) and 217% (active)
O=C(N/N=C/c1ccccc1O)C1CCCC1	0.3%	inactive	
O=C(Nc1ccccc1C(=O)N1CCCCCC1)c1ccccc1Cl	0.1%	inactive	
Cc1ccc(COc2ccc(/C=N/NC(=O)CN3CCCCC3)cc2)cc1	0.2%	inactive	
N#Cc1ccc(C(C(=O)NCc2ccccc2)n2c(=O)c(-c3ccco3)nc3ccccc32)cc1 (stereo not given)	2.4%	inactive	
CCc1noc(C)c1C(=O)Nc1nc(-c2ccccc2)cs1	2.2%		32.2% (active)
COc1ccc(C2CC(c3cccc(OC)c3)=NN2c2ccc(S(N)(=O)=O)cc2)cc1 (stereo not given)	8.9%		14.9% (active)
CCOc1ccc(C(=O)Nc2cccc(-c3ccc4nncn4n3)c2)cc1	1.2%	inactive	
CN(Cc1ccccc1F)c1cc2c(c3c1ccn3C)C1CCC2O1 (stereo not given)	2.1%	inactive	
CCN(C(=O)COC(=O)c1ccccc1O)c1cccc2ccccc12	0.7%		11.2% (active)
Nc1nc2c(Br)ccc(Br)c2cc1C(=O)NCCc1ccccc1	0.7%	inactive	
O=S1(=O)CC(N2CCC(Cc3ccccc3)CC2)CN1Cc1ccccc1 (stereo not given)	1.3%	inactive	
